Reference: PubChem BioAssay (NCATS)
Records with an inconclusive call do not appear. Activity calls are given as the source filed them. The call rests on the fitted dose curve; in most records, active means well fitted inhibition curve with a large enough effect; inconclusive means small, poorly fitted or top-dose-only effect; inactive means flat fitted curve, though single readings scatter.

These molecules were tested on TAB113 (assay: qHTS profiling for inhibitors of Plasmodium falciparum proliferation (AID 504749; further: nearly all actives have a fitted effect of over 60% in size;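 on activity, negative = inhibition: 0% = DMSO vehicle and full inhibition = artemisinin control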)). Details: P. falciparum in erythrocytes, SYBR Green DNA, 72 h; series mostly up to 28.7 µM; activity, negative = inhibition: at the top concentration.
Procedure, shortened: (§1)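 Fluorescence of SYBR Green-bound parasite DNA, read at 485/535 nm, served as the growth measure. Infected erythrocytes were cultured with compound 72 h; artemisinin (0.29 uM) and DMSO wells defined the normalization range.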
Potency means the concentration at half of the fitted maximal effect.

SMILES | activity, negative = inhibition | Potency
CC1(C)C(C=C(Cl)Cl)C1C(=O)OCc1cccc(Oc2ccccc2)c1 (centres undefined) | -12.3% (inactive) | 
CCOC(=O)C1=CC2(CC)CCCN3CCc4c(n1c1ccccc41)C32 (centres undefined) |  | 11200 nM (active)
CC(C)(C)C(=O)OCOC(=O)[C@@H]1N2C(=O)[C@@H](N=CN3CCCCCC3)[C@H]2SC1(C)C | 21.1% [at 12.8 µM] (inactive) | 
CCCCC(C)(O)C/C=C/[C@H]1[C@H](O)CC(=O)[C@@H]1CCCCCCC(=O)OC (some centres undefined) | 3.48% (inactive) | 
CC(C(=O)O)c1ccc(N2Cc3ccccc3C2=O)cc1 (centres undefined) | 10.5% (inactive) | 
CC1=C(/C=C/C(C)=C/C=C/C(C)=C/C=C/C=C(C)/C=C/C=C(C)/C=C/C2=C(C)CCCC2(C)C)C(C)(C)CCC1 | 7.49% (inactive) | 
O=C1C(=O)c2ncccc2-c2cccnc21 |  | 1780 nM (active)
O=C(O)CCC(=O)C(=O)O | -3.45% (inactive) | 
Nc1c(Br)cc(Br)cc1CNC1CCC(O)CC1 (centres undefined) | 6.08% (inactive) | 
CCCCCCCC/C=C\CCCCCCCC(=O)O | 8.15% (inactive) | 
CCOc1ccc2c(c1)C(C)=CC(C)(C)N2 | -18.6% (inactive) | 
CCCCCC(CC)COC(=O)CC(C(=O)OCC(CC)CCCC)S(=O)(=O)O (centres undefined) | 5.24% (inactive) | 
CCC(=O)NCCC1CCc2ccc3c(c21)CCO3 (centres undefined) | -5.24% (inactive) | 
IC(I)I | -1.21% (inactive) | 
Cc1c(C)c2c(c(C)c1O)CC[C@@](C)(CCC[C@H](C)CCC[C@H](C)CCCC(C)C)O2 | -1.46% (inactive) | 
CCCCC(=O)O[C@]1(C(=O)CO)[C@H](C)C[C@H]2[C@@H]3CCC4=CC(=O)C=C[C@]4(C)[C@@]3(F)[C@@H](O)C[C@@]21C | -17.4% (inactive) | 
O=CCCCC=O | -23.1% (inactive) | 
C=CCSSSCC=C | 4% (inactive) | 
CCCCCCCCCCCCCC[n+]1ccc(C)cc1 |  | 3980 nM (active)

SMILES | activity, negative = inhibition | Potency
COC(=O)[C@H]1[C@H]2CC3c4[nH]c5ccccc5c4CCN3C[C@@H]2CC[C@@H]1O (some centres undefined) | 5.15% (inactive) | 
CC(=O)Oc1c(C)cc(OCC(O)CNC(C)C)c(C)c1C (centres undefined) | 4.13% (inactive) | 
CN=C(NC#N)Nc1ccc(C2=NNC(=O)C[C@@H]2C)cc1 | 11.6% (inactive) | 
C#CCOc1ccc2c(C)cc(=O)oc2c1 | -1.25% (inactive) | 
CO[C@H](C(=O)[C@@H](O)[C@@H](C)O)C1Cc2cc3cc(O[C@H]4C[C@@H](O[C@H]5C[C@@H](O)[C@H](O)[C@@H](C)O5)[C@@H](O)[C@@H](C)O4)c(C)c(O)c3c(O)c2C(=O)[C@H]1O[C@H]1C[C@@H](O[C@H]2C[C@@H](O[C@H]3C[C@](C)(O)[C@H](O)[C@@H](C)O3)[C@H](O)[C@@H](C)O2)[C@H](O)[C@@H](C)O1 (some centres undefined) |  | 89.1 nM (active)
COCC(=O)Nc1cc(Sc2ccccc2)ccc1N=C(NC(=O)OC)NC(=O)OC | -14.3% (inactive) | 
CO[C@H]1C[C@@H]2CC[C@@H](C)[C@@](O)(O2)C(=O)C(=O)N2CCCC[C@H]2C(=O)O[C@H]([C@H](C)C[C@@H]2CC[C@@H](OCCO)[C@H](OC)C2)CC(=O)[C@H](C)/C=C(\C)[C@@H](O)[C@@H](OC)C(=O)[C@H](C)C[C@H](C)/C=C/C=C/C=C/1C |  | 1120 nM (active)
O=C(Nc1cccc(C(F)(F)F)c1)c1cc(Br)cc(Br)c1O |  | 12600 nM (active)
Nc1c(N=Nc2ccc(-c3ccc(N=Nc4cc(S(=O)(=O)O)c5ccccc5c4N)cc3)cc2)cc(S(=O)(=O)O)c2ccccc12 | -0.878% (inactive) | 
CCCCCCCC(=O)O | 5.52% (inactive) | 
CC(O)CO (centres undefined) | 20.2% (inactive) | 
O=C(COc1ccc(Cl)cc1)OCCNC12CC3CC(CC(C3)C1)C2 | 3.53% (inactive) | 
CCCCC/C=C\C/C=C\CCCCCCCC(=O)O | 7.64% (inactive) | 
O=S(=O)(O)O | -3.51% (inactive) | 
COC(C(=O)C(O)C(C)O)C1Cc2cc3cc(OC4CC(OC5CC(O)C(O)C(C)O5)C(O)C(C)O4)c(C)c(O)c3c(O)c2C(=O)C1OC1CC(OC2CC(OC3CC(C)(O)C(O)C(C)O3)C(O)C(C)O2)C(O)C(C)O1 (centres undefined) |  | 141 nM (active)
CCCCCCCCCCCC[n+]1ccc2ccccc2c1 |  | 1000 nM (active)
O=C(O)c1cc(O)c2c(c1)[O][Bi][O]2 | 0.226% (inactive) | 
CC1=CCC(C(C)(C)O)CC1 (centres undefined) | 2.17% (inactive) | 
C[C@]12CCC(=O)C=C1CC[C@@H]1[C@@H]2[C@@H](O)C[C@@]2(C)[C@H]1CC[C@]2(O)C(=O)COP(=O)(O)O | 9.56% (inactive) | 

The molecules below were run on TAB165 in the same assay as above. Details: P. falciparum in erythrocytes, SYBR Green DNA, 72 h; series mostly up to 28.7 µM; activity, negative = inhibition: at the top concentration.
Procedure, shortened: as §1

SMILES | activity, negative = inhibition | Potency
CC1(C)C(C=C(Cl)Cl)C1C(=O)OCc1cccc(Oc2ccccc2)c1 (centres undefined) | -16% (inactive) | 
CCOC(=O)C1=CC2(CC)CCCN3CCc4c(n1c1ccccc41)C32 (centres undefined) |  | 7940 nM (active)
CC(C)(C)C(=O)OCOC(=O)[C@@H]1N2C(=O)[C@@H](N=CN3CCCCCC3)[C@H]2SC1(C)C | 6.41% [at 12.8 µM] (inactive) | 
CCCCC(C)(O)C/C=C/[C@H]1[C@H](O)CC(=O)[C@@H]1CCCCCCC(=O)OC (some centres undefined) | 1.25% (inactive) | 
CC(C(=O)O)c1ccc(N2Cc3ccccc3C2=O)cc1 (centres undefined) | 5.9% (inactive) | 
CC1=C(/C=C/C(C)=C/C=C/C(C)=C/C=C/C=C(C)/C=C/C=C(C)/C=C/C2=C(C)CCCC2(C)C)C(C)(C)CCC1 | -20.4% (inactive) | 
O=C1C(=O)c2ncccc2-c2cccnc21 |  | 794 nM (active)
Nc1c(Br)cc(Br)cc1CNC1CCC(O)CC1 (centres undefined) | -3.81% (inactive) | 
CCCCCCCC/C=C\CCCCCCCC(=O)O | 6.08% (inactive) | 
CCOc1ccc2c(c1)C(C)=CC(C)(C)N2 | 7.96% (inactive) | 
CCCCCC(CC)COC(=O)CC(C(=O)OCC(CC)CCCC)S(=O)(=O)O (centres undefined) | 6.72% (inactive) | 
CCC(=O)NCCC1CCc2ccc3c(c21)CCO3 (centres undefined) | 5.66% (inactive) | 
IC(I)I | 4.33% (inactive) | 
Cc1c(C)c2c(c(C)c1O)CC[C@@](C)(CCC[C@H](C)CCC[C@H](C)CCCC(C)C)O2 | -3.5% (inactive) | 
C=CCSSSCC=C | 3.79% (inactive) | 
CCCCCCCCCCCCCC[n+]1ccc(C)cc1 |  | 3980 nM (active)
COC(=O)[C@H]1[C@H]2CC3c4[nH]c5ccccc5c4CCN3C[C@@H]2CC[C@@H]1O (some centres undefined) | 6.32% (inactive) | 
CC(=O)Oc1c(C)cc(OCC(O)CNC(C)C)c(C)c1C (centres undefined) | -8.04% (inactive) | 

SMILES | activity, negative = inhibition | Potency
CN=C(NC#N)Nc1ccc(C2=NNC(=O)C[C@@H]2C)cc1 | 5.62% (inactive) | 
C#CCOc1ccc2c(C)cc(=O)oc2c1 | 6.93% (inactive) | 
CO[C@H](C(=O)[C@@H](O)[C@@H](C)O)C1Cc2cc3cc(O[C@H]4C[C@@H](O[C@H]5C[C@@H](O)[C@H](O)[C@@H](C)O5)[C@@H](O)[C@@H](C)O4)c(C)c(O)c3c(O)c2C(=O)[C@H]1O[C@H]1C[C@@H](O[C@H]2C[C@@H](O[C@H]3C[C@](C)(O)[C@H](O)[C@@H](C)O3)[C@H](O)[C@@H](C)O2)[C@H](O)[C@@H](C)O1 (some centres undefined) |  | 126 nM (active)
COCC(=O)Nc1cc(Sc2ccccc2)ccc1N=C(NC(=O)OC)NC(=O)OC | -21.2% (inactive) | 
CO[C@H]1C[C@@H]2CC[C@@H](C)[C@@](O)(O2)C(=O)C(=O)N2CCCC[C@H]2C(=O)O[C@H]([C@H](C)C[C@@H]2CC[C@@H](OCCO)[C@H](OC)C2)CC(=O)[C@H](C)/C=C(\C)[C@@H](O)[C@@H](OC)C(=O)[C@H](C)C[C@H](C)/C=C/C=C/C=C/1C |  | 1120 nM (active)
O=C(Nc1cccc(C(F)(F)F)c1)c1cc(Br)cc(Br)c1O |  | 14100 nM (active)
Nc1c(N=Nc2ccc(-c3ccc(N=Nc4cc(S(=O)(=O)O)c5ccccc5c4N)cc3)cc2)cc(S(=O)(=O)O)c2ccccc12 | 1.87% (inactive) | 
CCCCCCCC(=O)O | 0.808% (inactive) | 
CC(O)CO (centres undefined) | 12% (inactive) | 
CC(=O)Oc1cc(C)c(OC(C)=O)c2ccccc12 |  | 12600 nM (active)
O=C(COc1ccc(Cl)cc1)OCCNC12CC3CC(CC(C3)C1)C2 | -2.77% (inactive) | 
CCCCC/C=C\C/C=C\CCCCCCCC(=O)O | 9.34% (inactive) | 
O=S(=O)(O)O | -0.642% (inactive) | 
COC(C(=O)C(O)C(C)O)C1Cc2cc3cc(OC4CC(OC5CC(O)C(O)C(C)O5)C(O)C(C)O4)c(C)c(O)c3c(O)c2C(=O)C1OC1CC(OC2CC(OC3CC(C)(O)C(O)C(C)O3)C(O)C(C)O2)C(O)C(C)O1 (centres undefined) |  | 141 nM (active)
CCCCCCCCCCCC[n+]1ccc2ccccc2c1 |  | 891 nM (active)
O=C(O)c1cc(O)c2c(c1)[O][Bi][O]2 | 3.05% (inactive) | 
CC1=CCC(C(C)(C)O)CC1 (centres undefined) | 3.33% (inactive) | 
C[C@]12CCC(=O)C=C1CC[C@@H]1[C@@H]2[C@@H](O)C[C@@]2(C)[C@H]1CC[C@]2(O)C(=O)COP(=O)(O)O | 3.4% (inactive) | 
